# Source: article PMC7862700, “An all-to-all approach to the identification of sequence-specific readers for epigenetic DNA modifications on cytosine”
# What was measured:
# Assay in all cases: DAPPL (digital affinity profiling via proximity ligation, sequencing); 10 mM Tris-HCl pH 7.5, 50 mM NaCl, 1 mM DTT, 4% glycerol, room temperature, 30 min; GST-TFs on glutathione beads, 16-mer random dsDNA library, 0.1% formaldehyde crosslink after washing; high values mean tight binding
# [1] = molecular target: T1, FEV (Homo sapiens, UniProt Q99581 1-238); conditions: protein: recombinant; tags: N-terminal GST; dsDNA, one strand shown
# T1 sequence: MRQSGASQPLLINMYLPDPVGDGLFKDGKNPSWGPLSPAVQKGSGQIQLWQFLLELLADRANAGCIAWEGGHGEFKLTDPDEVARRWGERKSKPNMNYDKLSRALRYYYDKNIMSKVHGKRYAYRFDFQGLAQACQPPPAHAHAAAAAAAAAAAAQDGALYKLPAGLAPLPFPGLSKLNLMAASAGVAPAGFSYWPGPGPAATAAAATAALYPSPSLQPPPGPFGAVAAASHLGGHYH
# How it was run: (§1)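 Binding signal is defined as a hexamer's read frequency for one factor over its frequency for the tag-only sample. To obtain reads, GST-fused human transcription factors were expressed in yeast, captured on glutathione beads, barcoded with DNA and pooled with that sample. Pools met 200 nmole of a 16-mer random double-stranded DNA library in Tris/NaCl/DTT/glycerol buffer for 30 min at room temperature before washing, 0.1% formaldehyde crosslinking, proximity ligation (BsaI/T4 ligase, 1 h, 37 °C), PCR and Illumina NextSeq500 sequencing.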
# [2] = molecular target: ETV5 (Homo sapiens, UniProt P41161 1-510); conditions: protein: recombinant; tags: N-terminal GST; dsDNA, one strand shown
# How it was run: as §1
# [3] = molecular target: HSF1 (Homo sapiens, UniProt Q00613 1-529); conditions: protein: recombinant; tags: N-terminal GST; chain copies: 3; dsDNA, one strand shown
# How it was run: as §1
# [4] = molecular target: T2, SPIC (Homo sapiens, UniProt Q8N5J4 1-248); conditions: protein: recombinant; tags: N-terminal GST; dsDNA, one strand shown
# T2 sequence: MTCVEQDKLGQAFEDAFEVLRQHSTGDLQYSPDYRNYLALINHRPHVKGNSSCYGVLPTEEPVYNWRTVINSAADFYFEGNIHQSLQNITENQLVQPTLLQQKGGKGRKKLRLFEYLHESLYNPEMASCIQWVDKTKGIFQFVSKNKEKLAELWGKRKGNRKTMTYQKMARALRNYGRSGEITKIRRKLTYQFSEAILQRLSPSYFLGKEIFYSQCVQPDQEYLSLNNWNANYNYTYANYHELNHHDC
# How it was run: as §1
# [5] = molecular target: ELF4 (Homo sapiens, UniProt Q99607 1-663); conditions: protein: recombinant; tags: N-terminal GST; dsDNA, one strand shown
# How it was run: as §1
# [6] = molecular target: T3, ELK4 (Homo sapiens, UniProt P28324-2 1-405); conditions: protein: recombinant; tags: N-terminal GST; dsDNA, one strand shown
# T3 sequence: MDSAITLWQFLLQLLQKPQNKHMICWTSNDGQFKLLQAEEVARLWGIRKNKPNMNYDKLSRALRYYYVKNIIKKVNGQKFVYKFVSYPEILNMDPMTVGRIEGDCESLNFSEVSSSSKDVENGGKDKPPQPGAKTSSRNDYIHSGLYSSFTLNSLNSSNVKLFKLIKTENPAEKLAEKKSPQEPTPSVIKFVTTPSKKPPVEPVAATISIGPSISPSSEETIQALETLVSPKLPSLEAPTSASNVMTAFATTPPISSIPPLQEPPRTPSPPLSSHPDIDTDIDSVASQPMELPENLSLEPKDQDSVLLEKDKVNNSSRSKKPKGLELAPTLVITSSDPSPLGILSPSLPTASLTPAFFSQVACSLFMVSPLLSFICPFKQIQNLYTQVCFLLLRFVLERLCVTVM
# How it was run: as §1
# [7] = molecular target: T4, ETV2 (Homo sapiens, UniProt O00321 1-342); conditions: protein: recombinant; tags: N-terminal GST; dsDNA, one strand shown
# T4 sequence: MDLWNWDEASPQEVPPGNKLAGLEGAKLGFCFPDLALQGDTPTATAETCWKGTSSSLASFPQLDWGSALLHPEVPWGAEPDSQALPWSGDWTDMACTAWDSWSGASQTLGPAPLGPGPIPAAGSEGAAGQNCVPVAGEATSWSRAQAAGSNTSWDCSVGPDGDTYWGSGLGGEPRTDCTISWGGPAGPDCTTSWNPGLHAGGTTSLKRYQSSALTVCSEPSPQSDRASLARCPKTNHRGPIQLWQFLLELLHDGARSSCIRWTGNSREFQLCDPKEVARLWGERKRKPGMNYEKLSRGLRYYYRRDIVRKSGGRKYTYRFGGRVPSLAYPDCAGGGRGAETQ
# How it was run: as §1
# [8] = molecular target: T5, ELF3 (Homo sapiens, UniProt P78545 1-371); conditions: protein: recombinant; tags: N-terminal GST; dsDNA, one strand shown
# T5 sequence: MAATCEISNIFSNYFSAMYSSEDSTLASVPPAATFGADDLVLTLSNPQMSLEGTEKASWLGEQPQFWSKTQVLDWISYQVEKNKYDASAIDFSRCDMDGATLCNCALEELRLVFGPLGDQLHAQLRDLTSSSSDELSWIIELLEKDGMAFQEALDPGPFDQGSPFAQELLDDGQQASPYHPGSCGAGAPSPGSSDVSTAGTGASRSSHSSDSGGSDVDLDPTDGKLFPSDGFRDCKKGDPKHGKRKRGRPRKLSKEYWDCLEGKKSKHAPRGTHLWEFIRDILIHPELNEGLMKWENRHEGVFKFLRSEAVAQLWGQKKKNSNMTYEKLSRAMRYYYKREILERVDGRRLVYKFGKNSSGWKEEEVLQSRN
# How it was run: as §1
# [9] = molecular target: CRX (Homo sapiens, UniProt O43186 1-299); conditions: protein: recombinant; tags: N-terminal GST; dsDNA, one strand shown
# How it was run: as §1
# [10] = molecular target: ETV1 (Homo sapiens, UniProt P50549 1-477); conditions: protein: recombinant; tags: N-terminal GST; dsDNA, one strand shown
# How it was run: as §1
# [11] = molecular target: T6, ERF (Homo sapiens, UniProt P50548 1-548); conditions: protein: recombinant; tags: N-terminal GST; dsDNA, one strand shown
# T6 sequence: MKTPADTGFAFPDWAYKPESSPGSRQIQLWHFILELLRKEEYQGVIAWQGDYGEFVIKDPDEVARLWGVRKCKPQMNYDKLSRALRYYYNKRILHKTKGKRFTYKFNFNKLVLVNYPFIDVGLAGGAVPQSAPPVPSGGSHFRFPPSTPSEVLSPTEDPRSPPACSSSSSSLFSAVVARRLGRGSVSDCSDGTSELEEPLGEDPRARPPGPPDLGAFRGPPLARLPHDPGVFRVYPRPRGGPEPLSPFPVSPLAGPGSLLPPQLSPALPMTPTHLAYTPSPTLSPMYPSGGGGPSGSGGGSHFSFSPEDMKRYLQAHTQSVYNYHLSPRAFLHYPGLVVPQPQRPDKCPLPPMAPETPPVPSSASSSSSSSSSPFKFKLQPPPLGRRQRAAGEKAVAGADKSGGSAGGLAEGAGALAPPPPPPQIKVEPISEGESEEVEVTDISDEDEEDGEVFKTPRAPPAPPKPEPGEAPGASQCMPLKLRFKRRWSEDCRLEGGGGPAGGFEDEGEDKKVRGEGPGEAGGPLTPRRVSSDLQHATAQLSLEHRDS
# How it was run: as §1
# [12] = molecular target: T7, ETV3L (Homo sapiens, UniProt Q6ZN32 1-361); conditions: protein: recombinant; tags: N-terminal GST; dsDNA, one strand shown
# T7 sequence: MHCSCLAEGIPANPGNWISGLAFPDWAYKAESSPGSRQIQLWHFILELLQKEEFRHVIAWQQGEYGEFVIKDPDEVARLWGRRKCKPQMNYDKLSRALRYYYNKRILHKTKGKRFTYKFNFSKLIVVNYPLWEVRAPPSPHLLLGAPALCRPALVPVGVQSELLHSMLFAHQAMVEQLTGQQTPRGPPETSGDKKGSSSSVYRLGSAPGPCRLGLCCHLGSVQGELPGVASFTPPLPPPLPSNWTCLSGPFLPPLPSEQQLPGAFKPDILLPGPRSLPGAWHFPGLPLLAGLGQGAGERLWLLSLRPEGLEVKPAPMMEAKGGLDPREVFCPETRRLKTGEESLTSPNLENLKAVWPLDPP
# How it was run: as §1
# [13] = molecular target: T8, ETS2 (Homo sapiens, UniProt P15036 1-469); conditions: protein: recombinant; tags: N-terminal GST; dsDNA, one strand shown
# T8 sequence: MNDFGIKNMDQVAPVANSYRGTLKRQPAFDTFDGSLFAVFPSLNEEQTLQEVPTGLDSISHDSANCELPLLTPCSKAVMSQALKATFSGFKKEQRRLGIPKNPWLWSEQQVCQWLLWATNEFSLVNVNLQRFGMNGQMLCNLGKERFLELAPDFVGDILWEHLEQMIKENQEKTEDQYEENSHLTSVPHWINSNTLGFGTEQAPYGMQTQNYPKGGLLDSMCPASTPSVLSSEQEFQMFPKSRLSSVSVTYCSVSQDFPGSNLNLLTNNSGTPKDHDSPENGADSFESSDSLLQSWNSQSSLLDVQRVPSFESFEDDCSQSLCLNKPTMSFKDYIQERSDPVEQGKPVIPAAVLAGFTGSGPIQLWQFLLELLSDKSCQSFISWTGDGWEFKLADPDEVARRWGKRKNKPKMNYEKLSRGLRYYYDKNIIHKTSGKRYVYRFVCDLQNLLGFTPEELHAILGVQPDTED
# How it was run: as §1
# [14] = molecular target: T9, SPDEF (Homo sapiens, UniProt O95238 1-335); conditions: protein: recombinant; tags: N-terminal GST; dsDNA, one strand shown
# T9 sequence: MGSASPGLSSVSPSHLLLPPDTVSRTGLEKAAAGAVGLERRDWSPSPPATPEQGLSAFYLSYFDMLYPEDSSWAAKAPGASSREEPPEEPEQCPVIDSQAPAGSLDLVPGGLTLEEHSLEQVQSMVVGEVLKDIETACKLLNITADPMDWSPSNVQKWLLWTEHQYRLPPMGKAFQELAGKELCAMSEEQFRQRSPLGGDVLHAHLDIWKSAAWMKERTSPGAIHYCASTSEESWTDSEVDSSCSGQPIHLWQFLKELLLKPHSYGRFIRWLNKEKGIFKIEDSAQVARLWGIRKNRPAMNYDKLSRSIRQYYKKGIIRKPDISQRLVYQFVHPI
# How it was run: as §1
# [15] = molecular target: T10, ETV7 (Homo sapiens, UniProt Q9Y603 1-341); conditions: protein: recombinant; tags: N-terminal GST; dsDNA, one strand shown
# T10 sequence: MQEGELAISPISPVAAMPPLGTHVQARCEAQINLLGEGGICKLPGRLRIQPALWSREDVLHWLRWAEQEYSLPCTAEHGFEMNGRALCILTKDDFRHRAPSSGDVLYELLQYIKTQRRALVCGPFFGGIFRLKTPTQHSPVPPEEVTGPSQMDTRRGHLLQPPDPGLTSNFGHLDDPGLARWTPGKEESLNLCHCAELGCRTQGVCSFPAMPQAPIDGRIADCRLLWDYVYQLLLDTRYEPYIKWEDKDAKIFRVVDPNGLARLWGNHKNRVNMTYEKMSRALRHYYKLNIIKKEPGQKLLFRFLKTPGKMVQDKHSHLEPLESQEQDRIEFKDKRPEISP
# How it was run: as §1
# [16] = molecular target: T11, ELF5 (Homo sapiens, UniProt Q9UKW6-2 1-255); conditions: protein: recombinant; tags: N-terminal GST; dsDNA, one strand shown
# T11 sequence: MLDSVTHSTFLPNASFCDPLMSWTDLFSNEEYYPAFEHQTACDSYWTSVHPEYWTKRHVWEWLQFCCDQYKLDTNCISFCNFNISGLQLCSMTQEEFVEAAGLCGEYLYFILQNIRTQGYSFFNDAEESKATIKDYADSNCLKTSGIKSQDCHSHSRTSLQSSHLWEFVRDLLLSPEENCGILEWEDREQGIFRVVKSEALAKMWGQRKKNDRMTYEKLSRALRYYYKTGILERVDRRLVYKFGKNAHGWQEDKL
# How it was run: as §1
# [17] = molecular target: T12, ETV3 (Homo sapiens, UniProt P41162-2 1-143); conditions: protein: recombinant; tags: N-terminal GST; dsDNA, one strand shown
# T12 sequence: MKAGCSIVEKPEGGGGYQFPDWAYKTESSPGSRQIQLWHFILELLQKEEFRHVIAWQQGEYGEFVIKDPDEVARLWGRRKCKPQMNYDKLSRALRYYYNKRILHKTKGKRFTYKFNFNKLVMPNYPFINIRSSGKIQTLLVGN
# How it was run: as §1
# [18] = molecular target: ETV6 (Homo sapiens, UniProt P41212 1-452); conditions: protein: recombinant; tags: N-terminal GST; dsDNA, one strand shown
# How it was run: as §1
# ETV1, sequence (P50549 whole entry): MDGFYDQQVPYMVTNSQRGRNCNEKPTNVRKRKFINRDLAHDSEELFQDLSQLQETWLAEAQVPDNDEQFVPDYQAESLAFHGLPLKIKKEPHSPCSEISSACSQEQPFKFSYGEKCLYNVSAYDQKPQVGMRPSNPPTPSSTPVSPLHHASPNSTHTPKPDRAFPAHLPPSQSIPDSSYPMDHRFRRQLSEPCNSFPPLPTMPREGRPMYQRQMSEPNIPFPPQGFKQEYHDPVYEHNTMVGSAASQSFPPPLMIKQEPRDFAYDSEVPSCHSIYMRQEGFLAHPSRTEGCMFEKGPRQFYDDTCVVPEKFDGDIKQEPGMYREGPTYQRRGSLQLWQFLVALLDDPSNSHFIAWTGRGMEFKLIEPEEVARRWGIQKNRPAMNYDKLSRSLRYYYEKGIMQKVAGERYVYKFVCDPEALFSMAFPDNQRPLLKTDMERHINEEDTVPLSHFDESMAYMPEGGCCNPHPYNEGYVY
# CRX, sequence (O43186 whole entry): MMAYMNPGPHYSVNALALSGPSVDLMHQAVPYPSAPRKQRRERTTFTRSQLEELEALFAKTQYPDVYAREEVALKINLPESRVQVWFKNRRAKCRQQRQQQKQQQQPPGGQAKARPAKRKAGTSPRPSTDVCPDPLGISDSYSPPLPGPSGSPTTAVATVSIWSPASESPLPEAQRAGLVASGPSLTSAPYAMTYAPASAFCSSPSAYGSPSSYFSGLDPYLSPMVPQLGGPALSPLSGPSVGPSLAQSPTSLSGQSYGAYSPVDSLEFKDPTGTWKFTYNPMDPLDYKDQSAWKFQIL
# ETV5, sequence (P41161 whole entry): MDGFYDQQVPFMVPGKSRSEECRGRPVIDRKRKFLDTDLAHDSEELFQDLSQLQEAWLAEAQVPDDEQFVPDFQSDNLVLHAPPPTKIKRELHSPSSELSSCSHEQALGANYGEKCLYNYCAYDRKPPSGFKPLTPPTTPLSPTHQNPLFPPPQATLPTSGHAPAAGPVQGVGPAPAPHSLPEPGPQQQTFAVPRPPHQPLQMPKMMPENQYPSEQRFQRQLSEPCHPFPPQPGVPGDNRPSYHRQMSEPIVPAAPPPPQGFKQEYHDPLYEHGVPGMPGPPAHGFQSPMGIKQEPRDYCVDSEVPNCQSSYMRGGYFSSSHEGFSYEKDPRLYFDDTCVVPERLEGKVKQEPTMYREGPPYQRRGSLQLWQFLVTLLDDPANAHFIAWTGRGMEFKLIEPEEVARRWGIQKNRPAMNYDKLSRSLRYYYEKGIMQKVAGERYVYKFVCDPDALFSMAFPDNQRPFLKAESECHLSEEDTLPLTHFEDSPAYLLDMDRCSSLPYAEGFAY
# ELF4, sequence (Q99607 whole entry): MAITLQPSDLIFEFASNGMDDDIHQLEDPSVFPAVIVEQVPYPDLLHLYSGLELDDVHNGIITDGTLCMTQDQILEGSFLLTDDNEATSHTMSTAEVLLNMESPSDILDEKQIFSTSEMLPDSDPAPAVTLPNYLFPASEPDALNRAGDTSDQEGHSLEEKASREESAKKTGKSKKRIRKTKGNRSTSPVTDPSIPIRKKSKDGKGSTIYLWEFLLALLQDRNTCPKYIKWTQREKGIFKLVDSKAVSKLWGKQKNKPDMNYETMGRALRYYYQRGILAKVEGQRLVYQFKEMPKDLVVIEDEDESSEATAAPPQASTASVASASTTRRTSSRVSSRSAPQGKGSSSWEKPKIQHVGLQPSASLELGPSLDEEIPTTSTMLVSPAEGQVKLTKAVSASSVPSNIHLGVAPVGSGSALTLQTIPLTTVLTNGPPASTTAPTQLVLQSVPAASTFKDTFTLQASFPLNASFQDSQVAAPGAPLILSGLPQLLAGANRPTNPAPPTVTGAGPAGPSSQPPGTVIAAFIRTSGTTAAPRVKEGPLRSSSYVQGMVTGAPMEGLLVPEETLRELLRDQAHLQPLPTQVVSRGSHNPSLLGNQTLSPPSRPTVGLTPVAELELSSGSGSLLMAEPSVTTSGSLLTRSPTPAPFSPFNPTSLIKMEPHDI
# ETV6, sequence (P41212 whole entry): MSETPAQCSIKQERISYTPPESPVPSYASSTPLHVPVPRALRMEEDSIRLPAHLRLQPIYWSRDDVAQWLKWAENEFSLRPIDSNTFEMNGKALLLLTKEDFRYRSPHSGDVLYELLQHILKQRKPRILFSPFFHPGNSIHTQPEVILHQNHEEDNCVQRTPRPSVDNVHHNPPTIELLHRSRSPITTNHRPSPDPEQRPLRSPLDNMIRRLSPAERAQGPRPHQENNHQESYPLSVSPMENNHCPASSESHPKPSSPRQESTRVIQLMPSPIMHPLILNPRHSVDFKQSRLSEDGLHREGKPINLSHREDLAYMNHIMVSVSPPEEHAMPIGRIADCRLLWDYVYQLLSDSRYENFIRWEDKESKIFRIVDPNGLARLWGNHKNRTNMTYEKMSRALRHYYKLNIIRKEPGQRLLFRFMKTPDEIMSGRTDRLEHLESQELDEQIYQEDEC
# HSF1, sequence (Q00613 whole entry): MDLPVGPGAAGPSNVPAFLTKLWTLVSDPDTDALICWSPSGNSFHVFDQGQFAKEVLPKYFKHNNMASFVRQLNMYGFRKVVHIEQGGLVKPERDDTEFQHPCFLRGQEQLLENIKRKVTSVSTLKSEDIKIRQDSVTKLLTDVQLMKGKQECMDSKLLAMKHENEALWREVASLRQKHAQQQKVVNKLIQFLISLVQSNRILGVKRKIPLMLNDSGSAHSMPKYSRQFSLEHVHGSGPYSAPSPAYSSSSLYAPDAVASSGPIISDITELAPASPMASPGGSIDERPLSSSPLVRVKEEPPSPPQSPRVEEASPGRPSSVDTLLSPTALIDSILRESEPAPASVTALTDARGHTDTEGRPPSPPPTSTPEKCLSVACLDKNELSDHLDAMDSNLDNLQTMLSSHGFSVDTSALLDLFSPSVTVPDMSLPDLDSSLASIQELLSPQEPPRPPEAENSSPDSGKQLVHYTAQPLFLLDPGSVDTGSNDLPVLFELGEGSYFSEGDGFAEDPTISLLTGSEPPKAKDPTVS
sequence,measurement,setting,value
TTAACA,binding signal,[1],"1.13 fold enrichment (6-mer frequency, TF over GST control)"
same,binding signal,[2],"1.14 fold enrichment (6-mer frequency, TF over GST control)"
same,binding signal,[3],"1.65 fold enrichment (6-mer frequency, TF over GST control)"
same,binding signal,[4],"1.14 fold enrichment (6-mer frequency, TF over GST control)"
same,binding signal,[5],"1.18 fold enrichment (6-mer frequency, TF over GST control)"
same,binding signal,[6],"1.28 fold enrichment (6-mer frequency, TF over GST control)"
same,binding signal,[7],"1.23 fold enrichment (6-mer frequency, TF over GST control)"
same,binding signal,[8],"1.22 fold enrichment (6-mer frequency, TF over GST control)"
same,binding signal,[9],"2.34 fold enrichment (6-mer frequency, TF over GST control)"
same,binding signal,[10],"1.23 fold enrichment (6-mer frequency, TF over GST control)"
same,binding signal,[11],"1.19 fold enrichment (6-mer frequency, TF over GST control)"
same,binding signal,[12],"1.2 fold enrichment (6-mer frequency, TF over GST control)"
same,binding signal,[13],"1.19 fold enrichment (6-mer frequency, TF over GST control)"
same,binding signal,[14],"1.21 fold enrichment (6-mer frequency, TF over GST control)"
same,binding signal,[15],"1.18 fold enrichment (6-mer frequency, TF over GST control)"
same,binding signal,[16],"1.14 fold enrichment (6-mer frequency, TF over GST control)"
same,binding signal,[17],"1.19 fold enrichment (6-mer frequency, TF over GST control)"
same,binding signal,[18],"1.11 fold enrichment (6-mer frequency, TF over GST control)"
